Source: publication PMC7862700, “An all-to-all approach to the identification of sequence-specific readers for epigenetic DNA modifications on cytosine”

Legend:
Experiment in all cases: DAPPL (digital affinity profiling via proximity ligation, sequencing); 10 mM Tris-HCl pH 7.5, 50 mM NaCl, 1 mM DTT, 4% glycerol, room temperature, 30 min; GST-TFs on glutathione beads, 16-mer random dsDNA library, 0.1% formaldehyde crosslink after washing; high values mean tight binding
Conditions in all cases: protein: recombinant; tags: N-terminal GST; dsDNA, one strand shown
ERF = biological target: T1, ERF (Homo sapiens, UniProt P50548 1-548)
T1 sequence: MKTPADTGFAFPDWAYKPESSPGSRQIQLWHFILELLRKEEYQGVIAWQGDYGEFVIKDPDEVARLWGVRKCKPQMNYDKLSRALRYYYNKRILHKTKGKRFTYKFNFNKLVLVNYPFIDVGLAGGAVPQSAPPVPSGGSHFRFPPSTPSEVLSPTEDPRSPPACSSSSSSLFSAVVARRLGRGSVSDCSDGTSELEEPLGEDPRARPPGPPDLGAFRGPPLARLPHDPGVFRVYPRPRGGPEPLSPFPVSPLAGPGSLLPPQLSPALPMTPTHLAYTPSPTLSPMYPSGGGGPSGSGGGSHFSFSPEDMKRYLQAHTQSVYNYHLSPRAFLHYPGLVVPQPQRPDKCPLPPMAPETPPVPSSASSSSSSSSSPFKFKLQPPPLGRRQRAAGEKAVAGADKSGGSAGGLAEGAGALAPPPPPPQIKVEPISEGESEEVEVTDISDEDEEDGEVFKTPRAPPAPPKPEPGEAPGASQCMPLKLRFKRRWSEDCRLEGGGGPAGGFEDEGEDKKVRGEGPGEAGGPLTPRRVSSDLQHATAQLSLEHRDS
Method in brief: (§1)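 Binding signal is defined as a hexamer's read frequency for one factor over its frequency for the tag-only sample. To obtain reads, GST-fused human transcription factors were expressed in yeast, captured on glutathione beads, barcoded with DNA and pooled with that sample. Pools met 200 nmole of a 16-mer random double-stranded DNA library in Tris/NaCl/DTT/glycerol buffer for 30 min at room temperature before washing, 0.1% formaldehyde crosslinking, proximity ligation (BsaI/T4 ligase, 1 h, 37 °C), PCR and Illumina NextSeq500 sequencing.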

ETV3L = biological target: T2, ETV3L (Homo sapiens, UniProt Q6ZN32 1-361)
T2 sequence: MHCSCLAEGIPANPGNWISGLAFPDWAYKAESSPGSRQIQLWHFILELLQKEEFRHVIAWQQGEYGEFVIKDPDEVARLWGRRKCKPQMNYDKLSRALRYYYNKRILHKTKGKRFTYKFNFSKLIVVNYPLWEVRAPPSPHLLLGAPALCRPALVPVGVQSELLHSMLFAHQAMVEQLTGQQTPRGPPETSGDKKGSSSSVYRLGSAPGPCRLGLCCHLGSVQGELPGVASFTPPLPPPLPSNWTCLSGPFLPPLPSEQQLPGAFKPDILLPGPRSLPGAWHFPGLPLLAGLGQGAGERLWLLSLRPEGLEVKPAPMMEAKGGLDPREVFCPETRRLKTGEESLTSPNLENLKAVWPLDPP
Method in brief: as §1

ETS2 = biological target: T3, ETS2 (Homo sapiens, UniProt P15036 1-469)
T3 sequence: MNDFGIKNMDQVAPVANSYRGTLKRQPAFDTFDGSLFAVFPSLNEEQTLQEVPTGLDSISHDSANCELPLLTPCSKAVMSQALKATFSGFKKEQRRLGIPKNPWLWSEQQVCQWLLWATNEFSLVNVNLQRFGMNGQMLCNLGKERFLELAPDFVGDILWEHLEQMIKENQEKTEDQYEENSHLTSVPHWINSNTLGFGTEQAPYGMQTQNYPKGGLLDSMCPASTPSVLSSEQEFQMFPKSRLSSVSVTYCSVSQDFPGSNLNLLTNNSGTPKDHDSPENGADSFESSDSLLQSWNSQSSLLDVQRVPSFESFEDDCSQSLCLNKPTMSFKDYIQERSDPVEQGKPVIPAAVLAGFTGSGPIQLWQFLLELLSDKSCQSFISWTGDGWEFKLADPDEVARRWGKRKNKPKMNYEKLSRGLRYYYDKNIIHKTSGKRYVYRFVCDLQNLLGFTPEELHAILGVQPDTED
Method in brief: as §1

SPDEF = biological target: T4, SPDEF (Homo sapiens, UniProt O95238 1-335)
T4 sequence: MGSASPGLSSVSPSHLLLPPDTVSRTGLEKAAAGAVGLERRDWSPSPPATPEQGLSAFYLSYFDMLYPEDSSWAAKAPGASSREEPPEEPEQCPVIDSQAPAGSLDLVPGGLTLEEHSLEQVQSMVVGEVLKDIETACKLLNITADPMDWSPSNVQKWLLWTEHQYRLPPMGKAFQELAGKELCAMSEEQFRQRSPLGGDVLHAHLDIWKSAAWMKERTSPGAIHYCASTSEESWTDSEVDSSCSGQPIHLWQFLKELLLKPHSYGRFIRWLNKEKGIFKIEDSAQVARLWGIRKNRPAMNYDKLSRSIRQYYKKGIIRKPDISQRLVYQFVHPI
Method in brief: as §1

ETV7 = biological target: T5, ETV7 (Homo sapiens, UniProt Q9Y603 1-341)
T5 sequence: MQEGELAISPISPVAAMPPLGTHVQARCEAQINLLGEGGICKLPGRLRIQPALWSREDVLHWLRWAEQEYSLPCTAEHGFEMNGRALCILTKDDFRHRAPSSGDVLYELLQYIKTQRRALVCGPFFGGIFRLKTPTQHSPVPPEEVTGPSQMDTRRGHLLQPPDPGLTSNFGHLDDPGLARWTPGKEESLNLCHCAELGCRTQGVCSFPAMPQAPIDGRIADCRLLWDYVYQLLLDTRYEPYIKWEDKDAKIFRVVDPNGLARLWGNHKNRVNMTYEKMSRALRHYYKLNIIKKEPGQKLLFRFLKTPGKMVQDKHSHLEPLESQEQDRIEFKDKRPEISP
Method in brief: as §1

ELF5 = biological target: T6, ELF5 (Homo sapiens, UniProt Q9UKW6-2 1-255)
T6 sequence: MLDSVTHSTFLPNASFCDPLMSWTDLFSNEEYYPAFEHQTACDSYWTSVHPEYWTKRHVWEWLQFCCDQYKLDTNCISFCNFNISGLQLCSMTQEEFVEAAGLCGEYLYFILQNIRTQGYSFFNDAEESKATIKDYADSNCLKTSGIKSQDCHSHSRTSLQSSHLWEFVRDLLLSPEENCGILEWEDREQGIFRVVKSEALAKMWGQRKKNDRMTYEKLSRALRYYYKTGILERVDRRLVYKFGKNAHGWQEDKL
Method in brief: as §1

ETV3 = biological target: T7, ETV3 (Homo sapiens, UniProt P41162-2 1-143)
T7 sequence: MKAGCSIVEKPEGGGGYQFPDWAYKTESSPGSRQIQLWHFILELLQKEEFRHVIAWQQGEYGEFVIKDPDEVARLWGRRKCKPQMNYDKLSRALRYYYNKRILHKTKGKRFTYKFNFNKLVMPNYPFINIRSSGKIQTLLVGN
Method in brief: as §1

ETV6 = ETV6 (Homo sapiens, UniProt P41212 1-452)
Method in brief: as §1

Sequence of ETV6 (P41212 whole entry): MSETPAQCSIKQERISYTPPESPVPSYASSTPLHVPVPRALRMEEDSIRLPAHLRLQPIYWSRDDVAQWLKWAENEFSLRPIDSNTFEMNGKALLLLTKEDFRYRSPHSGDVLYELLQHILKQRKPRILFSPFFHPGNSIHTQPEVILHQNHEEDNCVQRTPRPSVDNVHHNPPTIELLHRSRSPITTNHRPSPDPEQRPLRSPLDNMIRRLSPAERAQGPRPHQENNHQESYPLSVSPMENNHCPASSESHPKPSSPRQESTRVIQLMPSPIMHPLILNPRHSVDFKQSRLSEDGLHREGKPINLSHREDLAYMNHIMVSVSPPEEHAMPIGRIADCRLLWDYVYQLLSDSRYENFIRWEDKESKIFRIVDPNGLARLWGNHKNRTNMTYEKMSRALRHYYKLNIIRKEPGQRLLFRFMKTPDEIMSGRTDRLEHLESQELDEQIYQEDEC

Which binding signal (ERF) does the source give for TCTAGC here?
The binding signal was 1.35 fold enrichment (6-mer frequency, TF over GST control).

And the binding signal (ETV3L)?
Its binding signal is 1.27 fold enrichment (6-mer frequency, TF over GST control).

What about the binding signal (ETS2) of the same sequence?
Its binding signal is 1.3 fold enrichment (6-mer frequency, TF over GST control).

And the binding signal (SPDEF)?
The binding signal was 1.22 fold enrichment (6-mer frequency, TF over GST control).

What about the binding signal (ETV7) of the same sequence?
The binding signal was 1.36 fold enrichment (6-mer frequency, TF over GST control).

What about the binding signal (ELF5) of the same sequence?
Its binding signal is 1.21 fold enrichment (6-mer frequency, TF over GST control).

What about the binding signal (ETV3) of the same sequence?
The binding signal was 1.32 fold enrichment (6-mer frequency, TF over GST control).

What about the binding signal (ETV6) of the same sequence?
The binding signal was 1.22 fold enrichment (6-mer frequency, TF over GST control).

For ATTGCA, which binding signal (ERF) is on record?
The binding signal was 1.23 fold enrichment (6-mer frequency, TF over GST control).

And the binding signal (ETV3L)?
The binding signal was 1.19 fold enrichment (6-mer frequency, TF over GST control).

What about the binding signal (ETS2) of the same sequence?
The binding signal was 1.15 fold enrichment (6-mer frequency, TF over GST control).

What about the binding signal (SPDEF) of the same sequence?
Its binding signal is 1.18 fold enrichment (6-mer frequency, TF over GST control).

What about the binding signal (ETV7) of the same sequence?
The binding signal was 1.17 fold enrichment (6-mer frequency, TF over GST control).

What about the binding signal (ELF5) of the same sequence?
The binding signal was 1.16 fold enrichment (6-mer frequency, TF over GST control).

What about the binding signal (ETV3) of the same sequence?
Its binding signal is 1.09 fold enrichment (6-mer frequency, TF over GST control).

And the binding signal (ETV6)?
Its binding signal is 1.21 fold enrichment (6-mer frequency, TF over GST control).

For TCCAAG, which binding signal (ERF) is on record?
The binding signal was 1.03 fold enrichment (6-mer frequency, TF over GST control).

What about the binding signal (ETV3L) of the same sequence?
Its binding signal is 1.06 fold enrichment (6-mer frequency, TF over GST control).

What about the binding signal (ETS2) of the same sequence?
Its binding signal is 1.13 fold enrichment (6-mer frequency, TF over GST control).

And the binding signal (SPDEF)?
Its binding signal is 1.17 fold enrichment (6-mer frequency, TF over GST control).

What about the binding signal (ETV7) of the same sequence?
The binding signal was 1.07 fold enrichment (6-mer frequency, TF over GST control).

And the binding signal (ELF5)?
Its binding signal is 1.07 fold enrichment (6-mer frequency, TF over GST control).

What about the binding signal (ETV3) of the same sequence?
Its binding signal is 1.06 fold enrichment (6-mer frequency, TF over GST control).

And the binding signal (ETV6)?
The binding signal was 1.03 fold enrichment (6-mer frequency, TF over GST control).

How did the binding signal (ERF) turn out when CTCCTC was run?
Its binding signal is 1.32 fold enrichment (6-mer frequency, TF over GST control).

What about the binding signal (ETV3L) of the same sequence?
Its binding signal is 1.61 fold enrichment (6-mer frequency, TF over GST control).

And the binding signal (ETS2)?
The binding signal was 1.33 fold enrichment (6-mer frequency, TF over GST control).

And the binding signal (SPDEF)?
The binding signal was 1.29 fold enrichment (6-mer frequency, TF over GST control).

What about the binding signal (ETV7) of the same sequence?
The binding signal was 1.29 fold enrichment (6-mer frequency, TF over GST control).

And the binding signal (ELF5)?
Its binding signal is 1.32 fold enrichment (6-mer frequency, TF over GST control).

And the binding signal (ETV3)?
The binding signal was 1.22 fold enrichment (6-mer frequency, TF over GST control).

What about the binding signal (ETV6) of the same sequence?
The binding signal was 1.38 fold enrichment (6-mer frequency, TF over GST control).

What does the source list for TACCTA?
binding signal (ERF): 1.25 fold enrichment (6-mer frequency, TF over GST control); binding signal (ETV3L): 1.28 fold enrichment (6-mer frequency, TF over GST control); binding signal (ETS2): 1.31 fold enrichment (6-mer frequency, TF over GST control); binding signal (SPDEF): 1.19 fold enrichment (6-mer frequency, TF over GST control); binding signal (ETV7): 1.27 fold enrichment (6-mer frequency, TF over GST control); binding signal (ELF5): 1.23 fold enrichment (6-mer frequency, TF over GST control); binding signal (ETV3): 1.2 fold enrichment (6-mer frequency, TF over GST control); binding signal (ETV6): 1.29 fold enrichment (6-mer frequency, TF over GST control)

With GGACCT as the sequence, how does the binding signal (ERF) read?
Its binding signal is 1.31 fold enrichment (6-mer frequency, TF over GST control).

And the binding signal (ETV3L)?
The binding signal was 1.43 fold enrichment (6-mer frequency, TF over GST control).

What about the binding signal (ETS2) of the same sequence?
Its binding signal is 1.41 fold enrichment (6-mer frequency, TF over GST control).

And the binding signal (SPDEF)?
Its binding signal is 1.53 fold enrichment (6-mer frequency, TF over GST control).

And the binding signal (ETV7)?
Its binding signal is 1.34 fold enrichment (6-mer frequency, TF over GST control).

And the binding signal (ELF5)?
Its binding signal is 1.27 fold enrichment (6-mer frequency, TF over GST control).

And the binding signal (ETV3)?
The binding signal was 1.32 fold enrichment (6-mer frequency, TF over GST control).

What about the binding signal (ETV6) of the same sequence?
Its binding signal is 1.34 fold enrichment (6-mer frequency, TF over GST control).

What does the source list for AACTTA?
binding signal (ERF): 1.29 fold enrichment (6-mer frequency, TF over GST control); binding signal (ETV3L): 1.14 fold enrichment (6-mer frequency, TF over GST control); binding signal (ETS2): 1.22 fold enrichment (6-mer frequency, TF over GST control); binding signal (SPDEF): 1.16 fold enrichment (6-mer frequency, TF over GST control); binding signal (ETV7): 1.14 fold enrichment (6-mer frequency, TF over GST control); binding signal (ELF5): 1.25 fold enrichment (6-mer frequency, TF over GST control); binding signal (ETV3): 1.14 fold enrichment (6-mer frequency, TF over GST control); binding signal (ETV6): 1.32 fold enrichment (6-mer frequency, TF over GST control)
